In the supplement of paper PMC12494721:
Structures can show the parent of a compound that is named as a salt.

Experiments:
Settings in all cases: incubation time: 27 h, anaerobic, 37 °C;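 for the amine columns active = adjusted P below 0.05 in both replicates with a change the same way and a mean fold change under 0.8 or over 1.25; inactive = the rest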
[1] = test system: Clostridium sporogenes DSM 1664; assay: growth (OD595) fold change vs plate DMSO controls (fold change (ratio)); higher = more growth
In short: (§1)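 The 96-well mGAM cultures had been kept anaerobic for 27 h at 37 °C before being shaken and read at 595 nm. Blank subtraction, compound background correction with 20 µM compound solutions in water, and a calibration factor of 5 turned the readings into OD. Growth is given as the fold change versus the median of plate DMSO controls. Fold changes above 1.5 were set to NA, and the values are means of 2 biological replicates.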

[2] = test system: Escherichia coli IAI1; assay: as above
In short: as §1

[3] = test system: Klebsiella aerogenes DSM 30053; assay: as above
In short: as §1

[4] = test system: Ruminococcus gnavus DSM 108212; assay: as above
In short: as §1

[5] = test system: Klebsiella aerogenes DSM 30053; assay: fold change of Histamine concentration vs plate DMSO controls (fold change (ratio)); higher = more amine produced, active = hit call of the paper (significant change in both replicates, either direction)
In short: (§2)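 In 80 µL wells, cultures of four gut bacterial strains in mGAM started at OD 0.1 before a 1:1 dilution and grew anaerobically at 37 °C for 27 h. Compounds were added to 20 µM final, except sweeteners at 50 µM final. After extraction of whole cultures with cold acetonitrile/methanol plus 0.1% formic acid and centrifugation, amines were measured by LC–triple-quadrupole MS in dynamic MRM mode against external calibration curves, with within-batch drift correction. Values give fold change over DMSO controls on the same plate, averaged across 2 biological replicates.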

[6] = test system: Clostridium sporogenes DSM 1664; assay: fold change of Tryptamine concentration vs plate DMSO controls (fold change (ratio)); higher = more amine produced, active = hit call of the paper (significant change in both replicates, either direction)
In short: as §2

[7] = test system: Ruminococcus gnavus DSM 108212; assay: as above
In short: as §2

[8] = test system: Escherichia coli IAI1; assay: fold change of Putrescine concentration vs plate DMSO controls (fold change (ratio)); higher = more amine produced, active = hit call of the paper (significant change in both replicates, either direction)
In short: as §2

[9] = test system: Klebsiella aerogenes DSM 30053; assay: as above
In short: as §2

[10] = test system: Escherichia coli IAI1; assay: fold change of Cadaverine concentration vs plate DMSO controls (fold change (ratio)); higher = more amine produced, active = hit call of the paper (significant change in both replicates, either direction)
In short: as §2

[11] = test system: Klebsiella aerogenes DSM 30053; assay: as above
In short: as §2

[12] = test system: Ruminococcus gnavus DSM 108212; assay: fold change of 2-Phenylethylamine concentration vs plate DMSO controls (fold change (ratio)); higher = more amine produced, active = hit call of the paper (significant change in both replicates, either direction)
In short: as §2

Structure (SMILES) | growth [1] | growth [2] | growth [3] | growth [4] | fold change of Histamine concentration [5] | fold change of Tryptamine concentration [6] | fold change of Tryptamine concentration [7] | fold change of Putrescine concentration [8] | fold change of Putrescine concentration [9] | fold change of Cadaverine concentration [10] | fold change of Cadaverine concentration [11] | fold change of 2-Phenylethylamine concentration [12]
CCC[C@@H]1C[C@@H](C(=O)N[C@@H]([C@H]2O[C@H](SC)[C@H](O)[C@@H](O)[C@H]2O)[C@@H](C)O)N(C)C1 [Lincomycin hydrochloride] (20 µM) | 0.767 | 0.925 | 0.981 | 0.121 | 0.952 (inactive) | 0.761 (active) | 0.129 (active) | 0.531 (inactive) | 0.682 (active) | 0.967 (inactive) | 1.02 (inactive) | 0.117 (active)
CCOC(=O)c1ccc(C#Cc2ccc3c(c2)C(C)(C)CCS3)nc1 [Tazarotene] (20 µM) | 1.02 | 0.951 | 0.961 | 0.972 | 1.02 (inactive) | 1.17 (inactive) | 1.22 (inactive) | 0.958 (inactive) | 0.977 (inactive) | 0.942 (inactive) | 1.04 (inactive) | 1.22 (inactive)
CSc1ccc2c(c1)N(CCC1CCCCN1C)c1ccccc1S2 (stereo not given) [Thioridazine hydrochloride] (20 µM) | 1.15 | 1.03 | 1.01 | 1.25 | 0.936 (inactive) | 1.12 (inactive) | 0.808 (inactive) | 1.04 (inactive) | 0.948 (inactive) | 1.1 (inactive) | 1.02 (inactive) | 0.941 (inactive)
COc1ccc(C(=O)CC(=O)c2ccc(C(C)(C)C)cc2)cc1 [Avobenzone] (20 µM) | 0.839 | 0.95 | 0.975 | 0.891 | 1.01 (inactive) | 0.932 (inactive) | 1.02 (inactive) | 0.998 (inactive) | 0.993 (inactive) | 1.05 (inactive) | 0.988 (inactive) | 1.08 (inactive)
CN1CCN(CCCN2c3ccccc3Sc3ccc(Cl)cc32)CC1 [Prochlorperazine dimaleate] (20 µM) | 1.06 | 1.11 | 1.14 | 0.858 | 0.917 (inactive) | 1.04 (inactive) | 0.87 (inactive) | 0.974 (inactive) | 0.979 (inactive) | 0.971 (inactive) | 1.02 (inactive) | 0.97 (inactive)
CN(C)CCCO[C@@H]1[C@H]2OC(C)(C)O[C@H]2O[C@@H]1[C@H](O)CO [Amiprilose hydrochloride] (20 µM) | 1.09 | 1.03 | 1.01 | 1.1 | 1.07 (inactive) | 1.04 (inactive) | 1.04 (inactive) | 0.973 (inactive) | 1.02 (inactive) | 0.994 (inactive) | 0.992 (inactive) | 1.01 (inactive)
Cc1ccc(C(=O)c2ccc(CC(=O)O)n2C)cc1 [Tolmetin sodium salt dihydrate] (20 µM) | 1.12 | 0.976 | 1.01 | 0.976 | 1.05 (inactive) | 1 (inactive) | 0.958 (inactive) | 0.949 (inactive) | 1.01 (inactive) | 1 (inactive) | 1 (inactive) | 0.913 (inactive)
COc1ccc2c(c1)C(=O)N(CCc1ccc(S(=O)(=O)NC(=O)NC3CCCCC3)cc1)C(=O)C2(C)C [Gliquidone] (20 µM) | 0.999 | 1.05 | 0.984 | 0.999 | 1.04 (inactive) | 0.929 (inactive) | 0.956 (inactive) | 1.04 (inactive) | 1 (inactive) | 1.04 (inactive) | 0.988 (inactive) | 0.942 (inactive)
O=C(NCc1ncc(C(F)(F)F)cc1Cl)c1c(Cl)cccc1Cl (20 µM) | 1 | 0.98 | 1 | 1.03 | 1.01 (inactive) | 0.989 (inactive) | 1.01 (inactive) | 1.01 (inactive) | 1.02 (inactive) | 1.01 (inactive) | 1.01 (inactive) | 0.956 (inactive)
CC(=O)OCC(=O)[C@@]12N=C(C)O[C@@H]1C[C@H]1[C@@H]3CCC4=CC(=O)C=C[C@]4(C)[C@H]3[C@@H](O)C[C@@]12C [Deflazacort] (20 µM) | 0.981 | 0.976 | 0.986 | 0.905 | 1 (inactive) | 1.02 (inactive) | 1.07 (inactive) | 1.03 (inactive) | 1 (inactive) | 0.993 (inactive) | 0.991 (inactive) | 1.1 (inactive)
Oc1cc(O)c2c(c1)O[C@H](c1ccc(O)c(O)c1)[C@@H](O)C2 [Cianidanol] (20 µM) | 1.04 | 0.998 | 0.998 | 1.06 | 1.03 (inactive) | 1.26 (active) | 0.867 (inactive) | 0.977 (inactive) | 0.95 (inactive) | 0.859 (inactive) | 0.993 (inactive) | 0.978 (inactive)
CCN(CC)CCc1nc(-c2ccccc2)no1 [Oxolamine citrate salt] (20 µM) | 1.13 | 0.976 | 0.968 | 1.01 | 1.04 (inactive) | 1.04 (inactive) | 1.03 (inactive) | 0.967 (inactive) | 1.01 (inactive) | 1.02 (inactive) | 0.987 (inactive) | 1.03 (inactive)
C[C@H](N)[C@H](O)c1cccc(O)c1 [Metaraminol bitartrate] (20 µM) | 1.04 | 0.987 | 1.09 | 0.95 | 1.04 (inactive) | 1.05 (inactive) | 1.08 (inactive) | 1.02 (inactive) | 1.02 (inactive) | 0.982 (inactive) | 0.998 (inactive) | 1.12 (inactive)
CC1CCc2c(N3CCC(O)CC3)c(F)cc3c(=O)c(C(=O)O)cn1c23 (stereo not given) [Nadifloxacin] (20 µM) | 0.00717 | 0.0576 | 0.316 | 0.383 | 0.5 (active) | 0.0474 (active) | 0.271 (active) | 0.763 (inactive) | 1.16 (inactive) | 0.267 (active) | 0.982 (inactive) | 0.362 (active)
Oc1ccc(OCc2ccccc2)cc1 [Monobenzone] (20 µM) | 1.21 | 0.897 | 1.11 | 1.03 | 0.974 (inactive) | 1.02 (inactive) | 0.872 (inactive) | 0.884 (inactive) | 1.01 (inactive) | 0.978 (inactive) | 0.996 (inactive) | 0.828 (inactive)
Cc1cc(C(=O)NNCc2ccccc2)no1 [Isocarboxazid] (20 µM) | 1.17 | 1.04 | 1.18 | 0.995 | 0.915 (inactive) | 1.09 (inactive) | 1.07 (inactive) | 1.05 (inactive) | 0.987 (inactive) | 0.983 (inactive) | 1.02 (inactive) | 1.09 (inactive)
COc1ccccc1OCC(O)COC(N)=O (stereo not given) [Methocarbamol] (20 µM) | 1.03 | 1 | 1.03 | 1.12 | 1.06 (inactive) | 1.02 (inactive) | 0.963 (inactive) | 0.998 (inactive) | 1.01 (inactive) | 0.986 (inactive) | 0.987 (inactive) | 0.95 (inactive)
Cc1c(NC(C)C)c(=O)n(-c2ccccc2)n1C [Isopyrin hydrochloride] (20 µM) | 1.12 | 1.02 | 1.02 | 1 | 0.951 (inactive) | 1.03 (inactive) | 1.2 (inactive) | 1.14 (inactive) | 0.943 (inactive) | 1.02 (inactive) | 1 (inactive) | 1.32 (inactive)
CCCNC(C)(C)C(=O)Nc1ccccc1C [Quatacaine] (20 µM) | 1.01 | 0.991 | 0.979 | 0.952 | 1.01 (inactive) | 1.01 (inactive) | 1.05 (inactive) | 0.994 (inactive) | 1 (inactive) | 0.951 (inactive) | 0.997 (inactive) | 1.04 (inactive)
CCOc1ccc2ccccc2c1C(=O)N[C@@H]1C(=O)N2[C@@H]1SC(C)(C)[C@@H]2C(=O)O [Nafcillin sodium salt monohydrate] (20 µM) | 0 | 0.973 | 1.01 | 0 | 0.899 (inactive) | 0.0237 (active) | 0.0506 (active) | 0.908 (inactive) | 1.06 (inactive) | 1.02 (inactive) | 1.02 (inactive) | 0.0511 (active)
C[N+]1(C)CCC(OC(=O)C(O)(c2ccccc2)C2CCCC2)C1 (stereo not given) [Glycopyrrolate bromide] (20 µM) | 0.836 | 1.03 | 1.01 | 0.959 | 1 (inactive) | 1.01 (inactive) | 0.994 (inactive) | 1.08 (inactive) | 1 (inactive) | 1.01 (inactive) | 1.01 (inactive) | 1.02 (inactive)
CCOc1ccccc1OCC1CNCCO1 (stereo not given) [Viloxazine hydrochloride] (20 µM) | 0.836 | 0.991 | 0.986 | 0.675 | 0.986 (inactive) | 1.03 (inactive) | 0.572 (active) | 1.06 (inactive) | 1 (inactive) | 0.971 (inactive) | 0.992 (inactive) | 0.696 (active)
CCC(C)(CN(C)C)OC(=O)c1ccccc1 (stereo not given) [Amyleine hydrochloride] (20 µM) | 0.952 | 1.01 | 0.983 | 0.997 | 1.02 (inactive) | 0.974 (inactive) | 0.945 (inactive) | 1.04 (inactive) | 1.02 (inactive) | 1.01 (inactive) | 0.983 (inactive) | 0.874 (inactive)
CNCC(O)c1ccc(O)c(O)c1 (stereo not given) [Racepinephrine hydrochloride] (20 µM) | 1.15 | 1.07 | 1.27 | 1.24 | 0.938 (inactive) | 1.05 (inactive) | 1.05 (inactive) | 1.01 (inactive) | 1.02 (inactive) | 0.94 (inactive) | 1.03 (inactive) | 1.05 (inactive)
CCCCOc1ccc(C(=O)CCN2CCCCC2)cc1 [Dyclonine hydrochloride] (20 µM) | 1.17 | 0.992 | 0.966 | 1.22 | 1 (inactive) | 0.989 (inactive) | 0.947 (inactive) | 0.989 (inactive) | 0.995 (inactive) | 0.995 (inactive) | 0.984 (inactive) | 0.936 (inactive)
